According to PubChem BioAssay (NCATS):
Records with an inconclusive call do not appear. Active and inactive are the calls of the source. Calls follow the shape of the dose curve; as a rule, active = well fitted curve in the direction sought with a large enough effect; inconclusive = small, poorly fitted or top-dose-only effect, or another doubt; inactive = no such curve, though single readings can be large; an effect the other way counts as inactive or inconclusive.

Tests used:
[1] = tested on: HACAT; assay: qHTS assay to identify novel small-molecules to repurpose for Merkel cell carcinoma treatment (AID 1296009); conditions: MCC and control cell lines, CellTiter-Glo viability, 72 h; at 44.8 µM (top of the series) unless noted; also: nearly all actives have a fitted effect of over 60% in size
Summary of the method: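 qHTS format: cells treated with library compounds in DMSO across 8 (NPC) or 11 (MIPE) concentrations. Readout after 72 hr at 37 degree celsius was CellTiter-Glo luminescence.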

[2] = tested on: C33A; assay: Primary qHTS to identify gynecologic anti-cancer compounds using libraries of approved drugs and bioactive compounds (AID 1345084); conditions: Gynecologic cancer cell panel viability, ATPlite luminescence, 48 h; series mostly up to 57.5 µM; also: % is scaled to controls: 0 for no effect and ±100 for the full control effect; nearly all actives have a fitted effect of over 55% in size
Summary of the method: (§1)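 Measured: luminescence after ATPlite addition (15 min, RT). Exposure: 48 h, 37 C, 5% CO2.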

[3] = tested on: CAOV3; assay: as above; conditions: Gynecologic cancer cell panel viability, ATPlite luminescence, 48 h; series mostly up to 57.5 µM
Summary of the method: as §1

[4] = tested on: CASKI; assay: as above; conditions: Gynecologic cancer cell panel viability, ATPlite luminescence, 48 h; series mostly up to 57.5 µM
Summary of the method: as §1

[5] = tested on: Es-2; assay: as above; conditions: Gynecologic cancer cell panel viability, ATPlite luminescence, 48 h; series mostly up to 57.5 µM
Summary of the method: as §1

[6] = tested on: HeLa; assay: as above; conditions: Gynecologic cancer cell panel viability, ATPlite luminescence, 48 h; series mostly up to 57.5 µM
Summary of the method: as §1

[7] = tested on: Hek293T; assay: as above; conditions: Gynecologic cancer cell panel viability, ATPlite luminescence, 48 h, control line for the selectivity index; series mostly up to 57.5 µM
Summary of the method: as §1

[8] = tested on: JEG-3; assay: as above; conditions: Gynecologic cancer cell panel viability, ATPlite luminescence, 48 h; series mostly up to 57.5 µM
Summary of the method: as §1

C/C=C/C=C/[C@@H]1O[C@](O)([C@H](CC)C(=O)NC/C=C/C=C(\C)[C@@H](OC)[C@@H](C)[C@@H]2O[C@H](/C=C/C=C/C=C(\C)C(=O)c3c(O)ccn(C)c3=O)[C@H](O)[C@@H]2O)[C@H](O)[C@H](O)C1(C)C
inactive: outcome [1] inactive [at 9.27 µM] | activity change, negative = cytotoxicity [2] 0.106% [at 11.6 µM] | activity change, negative = cytotoxicity [3] 11.3% [at 11.6 µM] | activity change, negative = cytotoxicity [4] -1.78% [at 11.6 µM] | activity change, negative = cytotoxicity [5] -3.84% [at 11.6 µM] | activity change, negative = cytotoxicity [6] 12.5% [at 11.6 µM] | activity change, negative = cytotoxicity [7] -0.774% [at 11.6 µM] | activity change, negative = cytotoxicity [8] -3.88% [at 11.6 µM]

O=C(/C=C/c1ccc(O)cc1)OC[C@H]1O[C@@H](O/C(=C\c2ccccc2)C(=O)O)[C@H](O)[C@@H](O)[C@@H]1O
inactive: outcome [1] inactive [at 17.4 µM] | Potency [2] | Potency [3] | outcome [4] | Potency [5] | Potency [6] | Potency [7] | Potency [8]

CC(=O)/C=C/C1(O)C(C)CC(O[C@@H]2O[C@H](CO)[C@@H](O)[C@H](O)[C@H]2O)CC1(C)C (some centres not stated)
inactive: outcome [1] inactive [at 17.4 µM] | Potency [2] | Potency [3] | outcome [4] | Potency [5] | Potency [6] | Potency [7] | Potency [8]

C=C1CCC2C(C)(C)CCC[C@]2(C)[C@H]1CC/C(C)=C/C(=O)O (some centres not stated)
inactive: outcome [1] | Potency [2] | Potency [3] | outcome [4] | Potency [5] | Potency [6] | Potency [7] | Potency [8]

NC[C@H]1CCC[C@@H](CNC(=O)[C@@H](Cc2c[nH]c3ccccc23)NC(=O)N2CCC3(C=Cc4ccccc43)CC2)C1
inactive: outcome [1] | Potency [2] | Potency [3] | outcome [4] | Potency [5] | Potency [6] | Potency [7] | Potency [8]

O=C(/C=C/c1ccccc1)O[C@@H]1[C@@H](CO)O[C@@](CO)(O[C@H]2O[C@H](CO)[C@@H](O)[C@H](O)[C@H]2O)[C@H]1O
inactive: outcome [1] inactive [at 17.4 µM] | Potency [2] | Potency [3] | outcome [4] | Potency [5] | Potency [6] | Potency [7] | Potency [8]

CC(=O)OCC1=C[C@@H]2OC(=O)C3=CO[C@@H](O[C@@H]4O[C@H](CO)[C@@H](O)[C@H](O)[C@H]4O)[C@H]1[C@@H]32
inactive: outcome [1] inactive [at 17.4 µM] | Potency [2] | Potency [3] | outcome [4] | Potency [5] | Potency [6] | Potency [7] | Potency [8]

CC1(C)CC[C@]2(C(=O)O[C@@H]3O[C@H](CO)[C@@H](O)[C@H](O)[C@H]3O)[C@H](O)C[C@]3(C)C(=CCC4[C@@]5(C)CC[C@H](O[C@@H]6OC[C@@H](O)[C@H](O)[C@H]6O)[C@@](C)(C(=O)O)C5CC[C@]43C)[C@@H]2C1 (some centres not stated)
inactive: outcome [1] inactive [at 17.4 µM] | Potency [2] | Potency [3] | outcome [4] | Potency [5] | Potency [6] | Potency [7] | Potency [8]

CC1(C)CC=C(c2cnc3ccccc3c2)c2cc(C(=O)Nc3ccc(C(=O)O)cc3)ccc21
inactive: outcome [1] | Potency [2] | Potency [3] | outcome [4] | Potency [5] | Potency [6] | Potency [7] | Potency [8]

O=C(c1c2ccccc2cc2ccccc12)N1CCC(N2CCC[C@@H](C(=O)N3CCOCC3)C2)CC1
inactive: outcome [1] | Potency [2] | Potency [3] | outcome [4] | Potency [5] | Potency [6] | Potency [7] | Potency [8]

COC1OC(O)C2(CCC3(O2)C(C)CC2OC(=O)C4(C)CCCC3(C)C24)C1O (configuration not stated)
inactive: outcome [1] | Potency [2] | Potency [3] | outcome [4] | Potency [5] | Potency [6] | Potency [7] | Potency [8]

CC(=O)OC[C@@]12C(=O)C[C@@H](C)[C@]3(C[C@@H](c4ccoc4)OC3=O)[C@H]1CC[C@H](OC(C)=O)[C@]21CO1
inactive: outcome [1] inactive [at 17.4 µM] | Potency [2] | Potency [3] | outcome [4] | Potency [5] | Potency [6] | Potency [7] | Potency [8]

Fc1ccccc1-c1nc2ccn(Cc3ccc(-c4ccc(C(F)(F)F)cc4C(F)(F)F)nn3)cc-2n1
inactive: outcome [1] | Potency [2] | Potency [3] | outcome [4] | Potency [5] | Potency [6] | Potency [7] | Potency [8]

C[C@H]1CC[C@@]2(OC1)O[C@H]1CC3C4CC[C@H]5C[C@@H](O)CC[C@]5(C)C4CC(=O)[C@]3(C)[C@H]1[C@@H]2C (some centres not stated)
inactive: outcome [1] inactive [at 17.4 µM] | Potency [2] | Potency [3] | outcome [4] | Potency [5] | Potency [6] | Potency [7] | Potency [8]

CC(=O)c1[nH]cc(CCC(=O)O)c1CC(=O)O
inactive: outcome [1] | Potency [2] | Potency [3] | outcome [4] | Potency [5] | Potency [6] | Potency [7] | Potency [8]

COC(=O)[C@H](c1ccccc1Cl)N1CCC2SC(=O)C=C2C1 (some centres not stated)
inactive: outcome [1] | Potency [2] | Potency [3] | outcome [4] | Potency [5] | Potency [6] | Potency [7] | Potency [8]

COc1cc(Nc2ccc([N+](=O)[O-])cc2C(=O)O)cc2ccccc12
inactive: outcome [1] | Potency [2] | Potency [3] | outcome [4] | Potency [5] | Potency [6] | Potency [7] | Potency [8]

COC(=O)C1=COC(OC2OC(CO)C(O)C(O)C2O)C2C(C)C(OC(=O)/C=C/c3ccc(O)cc3)C(O)C12 (configuration not stated)
inactive: outcome [1] inactive [at 17.4 µM] | Potency [2] | Potency [3] | outcome [4] | Potency [5] | Potency [6] | Potency [7] | Potency [8]

COC(=O)C1C(c2ccc(O)cc2)C(C(=O)O)C1c1ccc(O)cc1 (configuration not stated)
inactive: outcome [1] | Potency [2] | Potency [3] | outcome [4] | Potency [5] | Potency [6] | Potency [7] | Potency [8]

CCCO[C@@H]1O[C@H](CO)[C@@H](O)[C@H](O)[C@H]1O[C@@H]1OC[C@@H](O)[C@H](O)[C@H]1O
inactive: outcome [1] | Potency [2] | Potency [3] | outcome [4] | Potency [5] | Potency [6] | Potency [7] | Potency [8]

O=C(/C=C/c1ccc(O)cc1)OCC1OC(O)C(OC2OC(CO)C(O)C(O)C2O)C(O)C1O (configuration not stated)
inactive: outcome [1] inactive [at 17.4 µM] | Potency [2] | Potency [3] | outcome [4] | Potency [5] | Potency [6] | Potency [7] | Potency [8]

COC(=O)C1=C[C@@H](O)[C@@H](O)[C@H](O[C@@H]2O[C@H](CO)[C@@H](O)[C@H](O)[C@H]2OC(=O)/C=C/c2ccccc2)C1
inactive: outcome [1] inactive [at 17.4 µM] | Potency [2] | Potency [3] | outcome [4] | Potency [5] | Potency [6] | Potency [7] | Potency [8]

CCC(C)/C=C(C)/C=C/C1=CC2=C(Cl)C(=O)C(C)(OC(C)=O)C(=O)C2=CN1CCCCC(N)C(=O)O (configuration not stated)
inactive: outcome [1] inactive [at 17.4 µM] | Potency [2] | Potency [3] | outcome [4] | Potency [5] | Potency [6] | Potency [7] | Potency [8]

C=C1C(OC(C)=O)C(=O)C2C(C)(C)C(O)CCC2(C)C1CC(OC(C)=O)/C(C)=C/COC(C)=O (configuration not stated)
inactive: outcome [1] inactive [at 17.4 µM] | Potency [2] | Potency [3] | outcome [4] | Potency [5] | Potency [6] | Potency [7] | Potency [8]

COC(=O)Cn1nc(-c2cccc(OC)c2)c2ccccc21
inactive: outcome [1] | Potency [2] | Potency [3] | outcome [4] | Potency [5] | Potency [6] | Potency [7] | Potency [8]

CCc1cccc2c3c([nH]c12)[C@@](CC)(CC(=O)O)OCC3
inactive: outcome [1] | Potency [2] | Potency [3] | outcome [4] | Potency [5] | Potency [6] | Potency [7] | Potency [8]

CC(O)C1CCC2C3CCC4CC(OC5OC(C(=O)O)C(O)C(O)C5O)CCC4(C)C3CCC12C (configuration not stated)
inactive: outcome [1] | Potency [2] | Potency [3] | outcome [4] | Potency [5] | Potency [6] | Potency [7] | Potency [8]

C=CC(C)(O)CC/C=C(\C)C(=O)O[C@@H]1[C@@H](O)[C@H](OC(C)(C=C)CC/C=C(\C)C(=O)O[C@@H]2O[C@H](CO)[C@@H](O)[C@H](O)[C@H]2O)O[C@H](CO)[C@H]1OC(=O)/C(C)=C/CCC(C)(O)C=C (some centres not stated)
inactive: outcome [1] inactive [at 9.27 µM] | activity change, negative = cytotoxicity [2] 1.06% [at 11.6 µM] | activity change, negative = cytotoxicity [3] -0.925% [at 11.6 µM] | activity change, negative = cytotoxicity [4] -1.1% [at 11.6 µM] | activity change, negative = cytotoxicity [5] 0.394% [at 11.6 µM] | activity change, negative = cytotoxicity [6] -4.07% [at 11.6 µM] | activity change, negative = cytotoxicity [7] 7.88% [at 11.6 µM] | activity change, negative = cytotoxicity [8] -0.355% [at 11.6 µM]

COc1cccc(Cn2ncc3c4sc(S(C)=O)cc4n(C)c3c2=O)c1 (configuration not stated)
inactive: outcome [1] | Potency [2] | Potency [3] | outcome [4] | Potency [5] | Potency [6] | Potency [7] | Potency [8]

O=C(NCC(=O)N1CCCC1)Nc1ccc2ccccc2c1
inactive: outcome [1] | Potency [2] | Potency [3] | outcome [4] | Potency [5] | Potency [6] | Potency [7] | Potency [8]

CC1=CCC[C@@H]2[C@@](C)(CCc3ccoc3)[C@H](C(=O)O)CC[C@@]12C
inactive: outcome [1] | Potency [2] | Potency [3] | outcome [4] | Potency [5] | Potency [6] | Potency [7] | Potency [8]

C/C=C/C(=O)OC1/C=C/C(O)C(OC(C)=O)CCC(=O)OC1C (configuration not stated)
inactive: outcome [1] | Potency [2] | Potency [3] | outcome [4] | Potency [5] | Potency [6] | Potency [7] | Potency [8]

OCC1=C[C@@H](O)[C@@H]2C=CO[C@@H](O[C@@H]3O[C@H](CO)[C@@H](O)[C@H](O)[C@H]3O)[C@H]12
inactive: outcome [1] | Potency [2] | Potency [3] | outcome [4] | Potency [5] | Potency [6] | Potency [7] | Potency [8]

N#CN1CCC[C@@H](n2nc(-c3ccc(Oc4ccc(F)cc4F)cc3)c(C(N)=O)c2N)C1
inactive: outcome [1] | Potency [2] | Potency [3] | outcome [4] | Potency [5] | Potency [6] | Potency [7] | Potency [8]
